Reference: publication PMC4336329 (PLoS ONE, 2015)
Screen size: about 310,000 compounds; about 14,000 (4.5%) showed an effect of 50% or more. Effects have a minus sign here. The entries come from a sample that favours strong results as a whole.

molecular target: human ether-à-go-go-related gene (hERG) potassium channel (human, UniProt Q12809); assay: primary screen, population patch clamp on CHO cells stably expressing hERG; higher = less effect of the substance
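Also: peak tail current of the secondary pulse compared with the same well before compound.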

Sequence of human ether-à-go-go-related gene (hERG) potassium channel (Q12809 whole entry, looked up): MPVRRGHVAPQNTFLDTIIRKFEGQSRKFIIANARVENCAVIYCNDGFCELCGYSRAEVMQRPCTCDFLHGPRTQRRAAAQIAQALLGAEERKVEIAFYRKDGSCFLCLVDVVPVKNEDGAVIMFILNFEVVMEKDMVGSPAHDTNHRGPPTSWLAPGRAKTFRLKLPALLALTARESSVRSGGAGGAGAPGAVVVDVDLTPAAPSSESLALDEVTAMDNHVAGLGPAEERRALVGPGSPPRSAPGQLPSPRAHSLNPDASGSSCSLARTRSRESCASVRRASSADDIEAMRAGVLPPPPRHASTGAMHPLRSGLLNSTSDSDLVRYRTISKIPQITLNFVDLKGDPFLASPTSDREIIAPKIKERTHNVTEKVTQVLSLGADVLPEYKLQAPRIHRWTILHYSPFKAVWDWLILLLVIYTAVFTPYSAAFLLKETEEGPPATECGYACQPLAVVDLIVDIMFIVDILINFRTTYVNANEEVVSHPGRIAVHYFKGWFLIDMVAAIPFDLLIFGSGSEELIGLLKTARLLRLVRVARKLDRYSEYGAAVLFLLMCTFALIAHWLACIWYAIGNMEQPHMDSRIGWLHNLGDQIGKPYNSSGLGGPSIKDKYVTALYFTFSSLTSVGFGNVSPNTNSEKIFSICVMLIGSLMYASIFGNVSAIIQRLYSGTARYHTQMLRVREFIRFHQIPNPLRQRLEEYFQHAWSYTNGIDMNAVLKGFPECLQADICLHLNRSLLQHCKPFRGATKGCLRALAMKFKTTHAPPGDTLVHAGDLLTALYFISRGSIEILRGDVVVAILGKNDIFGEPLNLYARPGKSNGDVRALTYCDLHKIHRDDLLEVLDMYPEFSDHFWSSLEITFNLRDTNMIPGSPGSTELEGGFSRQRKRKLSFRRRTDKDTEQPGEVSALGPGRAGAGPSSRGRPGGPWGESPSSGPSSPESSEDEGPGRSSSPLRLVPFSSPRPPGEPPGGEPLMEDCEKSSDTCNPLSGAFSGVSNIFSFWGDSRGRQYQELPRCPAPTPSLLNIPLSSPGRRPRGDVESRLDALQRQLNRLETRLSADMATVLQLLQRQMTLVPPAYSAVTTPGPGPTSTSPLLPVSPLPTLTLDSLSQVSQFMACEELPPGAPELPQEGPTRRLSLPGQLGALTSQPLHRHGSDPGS

Row | Structure (SMILES) | hERG current change (%, negative = inhibition) at 10uM [%]
1 | O=C(c1cnn2c(C(F)(F)F)cc(-c3ccc(F)cc3)nc12)N1CCc2ccccc2C1 | -3.83
2 | CN1CCN(c2ccccc2NC(=O)Cc2ccc(Cl)cc2)CC1 | -73.4
3 | O=C(CSc1nc2ncccc2[nH]1)NC1CCCC1 | 7.42
4 | Cc1ccc(NC(=O)CSc2nnc(/N=C/N(C)C)s2)cc1 | -7.65
5 | CC(C)NC(=O)CSc1ncccc1-c1nc2ccccc2[nH]1 | -17.1
6 | CC(C)CCn1c(=O)c2ccccc2n2c(CN3CCCC3)nnc12 | -2.3
7 | O=C(NC1CC1)C1=C[C@H](c2ccc(C(F)(F)F)cc2)C[C@H](OCc2ccc(CO)cc2)O1 | -42.7
8 | CC(C)[C@@H](C(=O)NC1CCCC1)N1C(=O)N2CCc3c([nH]c4ccccc34)[C@@]2(C)C1=O | -12.4
9 | Clc1ccc(SCCOCCN2CCCCC2)cc1.O=C(O)C(=O)O | -82
10 | O=[N+]([O-])c1cccc(/C=N/N2CCN(Cc3ccccc3)CC2)c1 | -0.159
11 | O=C(Cc1nnc(NC(=O)c2ccccc2)s1)N/N=C\c1ccc(O)c(O)c1 | 23.4
12 | Cc1cccc(NC(=O)CSc2nc3ccccc3c3nc(CCc4c(C)n[nH]c4C)nn23)c1 | -9.44
13 | COc1ccc(NC(=O)NCc2ccc3c(c2)OCO3)c(OC)c1 | 11.5
14 | CCc1ccc(NC(=O)C2CCCCC2C(=O)O)cc1 (stereo not drawn) | 11.8
15 | COc1ccc(C(=O)N=C2SC3CS(=O)(=O)CC3N2c2ccccc2)cc1OC (stereo not drawn) | 11
16 | O=C(CSC1=Nc2ccccc2C2=NC(CC(=O)NCc3ccco3)C(=O)N12)NCC1CCCO1 (stereo not drawn) | 7.92
17 | Cn1c(=O)c2c(nc(SCC(=O)NCc3ccc4c(c3)OCO4)n2Cc2ccc(F)cc2)n(C)c1=O | -63.1
18 | COc1ccccc1CC(=O)N1CCN(c2ccc(F)cc2)CC1 | -11.1
19 | COc1ccccc1CNc1ncc(-c2ccc(F)cc2)n1C.O=C(O)C(=O)O | -62
20 | COc1ccc(C(=O)C2CCCN(Cc3cnc(N4CCOCC4)s3)C2)c(OC)c1 (stereo not drawn) | -46.9
21 | CCN(CC)C(=O)Cn1cc(C(=O)C(=O)NCCCn2ccnc2)c2ccccc21 | 27.8

Row | Structure (SMILES) | hERG current change (%, negative = inhibition) at 10uM [%]
22 | O=S(=O)(Cc1ccccc1)NCC1CCCN(Cc2ccc3nonc3c2)C1 (stereo not drawn) | -51.2
23 | O=C(NCCCN1CCCC1=O)C1CCN(S(=O)(=O)c2c(Cl)cccc2Cl)CC1 | -0.379
24 | Cc1c(C(=O)NC(C)c2ccc(-n3ccnc3)cc2)cccc1[N+](=O)[O-] (stereo not drawn) | -74.1
25 | COc1ccc(CNC(=O)CCC(=O)N2CCN(C(C)=O)CC2)cc1 | 14.3
26 | COc1cc(CNCCN(C)C)ccc1OCc1c(F)cccc1Cl.Cl | -19.6
27 | O=C(COC(=O)CNC(=O)c1ccccc1)NCCc1ccccc1 | 4.17
28 | COc1cc(CN(C)CC2CCCN(CCc3cccc(C(F)(F)F)c3)C2)ccc1O (stereo not drawn) | -62.8
29 | O=C(O)c1n[nH]c2ccccc12 | -4.09
30 | CCN1CCC(Nc2ccnc3cc(Cl)ccc23)CC1 | -40.5
31 | CCCCCNC(=O)c1cccc(S(=O)(=O)N2CC3(C)CC2CC(C)(C)C3)c1 (stereo not drawn) | -1.24
32 | Cc1ccccc1N1CCN(C2CCCN(C(=O)c3cc(C(C)C)[nH]n3)C2)CC1 (stereo not drawn) | -61.2
33 | O=C(CC1OC(=O)c2ccccc21)Nc1cc(Cl)ccc1N1CCCC1 (stereo not drawn) | -8.18
34 | CC(C)c1ccc(NC(=O)C(c2ccccc2)N2CCOCC2)cc1 (stereo not drawn) | -12.2
35 | COC(=O)C(Cc1ccccc1)NC(=O)c1ccc(C)cc1 (stereo not drawn) | 5.08
36 | O=C(c1ccc(Cl)cc1Cl)N1CCC(c2nc3c(nnn3Cc3ccco3)c(=O)[nH]2)CC1 | -69
37 | Cl.Clc1ccc(CNC2CCCC2)cc1 | -13.1
38 | CCN(CC)S(=O)(=O)c1ccc2c3c(cccc13)C(=O)S2 | -18.4
39 | CCCCOC(=O)c1cc(=O)[nH]c2ccc(C)cc12 | 5.6
40 | CCOC(=O)c1c(C)oc2ccc(OS(C)(=O)=O)cc12 | 1.04
41 | O=C(Nc1ccccc1F)Nc1cc(S(=O)(=O)N2CCOCC2)ccc1N1CCCC1 | -19
42 | O=C(CCC1CCCC1)NCCS(=O)(=O)N1CCN(c2ccccc2)CC1 | -12.9
